A selection: hits, their analogues and other compounds. The true share with any hit is near 2.5%.
p53ts 39C tox: qHTS Screen for Compounds that Selectively Target Cancer Cells with p53 Mutations: Cytotoxicity of p53ts Cells at the Nonpermissive Temperature; H1299-p53A138V viability at 39C, ATP luminescence, 24 h; Potency, µM (doses to about 46.1 µM), for inactives: top-dose activity change, negative = cell killing, most hits filed as cytotoxic; hit rate 1.5% among 130,000; note: % is set by controls: 0 for no effect and ±100 for the full control effect; nearly all actives have a fitted effect of over 55% in size
p53ts 32C kill: qHTS Screen for Compounds that Selectively Target Cancer Cells with p53 Mutations: Cytotoxicity of p53ts Cells at the Permissive Temperature; hit rate 0.93% among 130,000; Potency, µM (doses to about 46.1 µM), for the others: top-dose activity change, negative = cytotoxicity, usual class: cytotoxic; H1299-p53A138V at 32C, ATP luminescence viability, 24 h;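 note: 0% = DMSO and -100% = full killing by reference compound; nearly all actives have a fitted effect of over 55% in size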
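Cells: H1299 p53ts (A138V), 600/well, pre-incubated 16–30 h at 37C. Cpd up to 46 uM, 24 h, 32C. Readout: ATPlite luminescence, 20 min RT. Normalization: DMSO vs tamoxifen 100 uM. AC50 by Hill equation.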
Luciferase inh: qHTS Assay for Inhibitors of Firefly Luciferase | hit rate 2.2% among 72,000 | Luciferin 4-monooxygenase (Photinus pyralis), P08659 | AID 411, 2009 | Potency, µM (top dose mostly 57.1 µM), inactives show top-dose activity change, negative = inhibition, usual class: inhibitors | purified firefly luciferase, luminescence, 8 min; note: % is set by controls: 0 for no effect and ±100 for the full control effect; nearly all actives have a fitted effect of over 40% in size
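qHTS concentration-response profiling: light output of P. pyralis luciferase with luciferin and 10 uM ATP, imidazole buffer pH 7.2. Read by luminescence after 8-min room-temperature incubation.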
Casp7 inh: qHTS Assay for Allosteric/Competitive Inhibitors of Caspase-7. P55210. recombinant caspase-7, Ac-DEVD-AFC fluorescence rate. Potency, µM (highest dose often 57.5 µM), without a hit: at the highest dose activity change, negative = inhibition, most hits filed as inhibitors. hit rate 0.02% among 75,000; active = well fitted inhibition curve with a large enough effect in the main read-out, with a control signal flat, not every such curve was filed as active; inconclusive = small, poorly fitted or top-dose-only effect, or a change in a side signal; note: % of control where 0% means no effect
Casp1 inh: qHTS Assay for Allosteric/Competitive Inhibitors of Caspase-1 | P29466 | Caspase-1 enzyme, Ac-WEHD-AFC fluorogenic rate | Potency, µM (series often up to 57.5 µM), without a hit: at the top dose activity change, negative = inhibition, most hits filed as inhibitors | hit rate 0.03% among 75,000;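 note: plate controls were vehicle for no effect and no substrate for full effect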
IkB sig inh: IkB Signaling; ABC-DLBCL IkBa-CBG/CBR dual luciferase ratio, 4 h; response scale: scaled: untreated 0%, proteasome inhibitor 100%; Potency, µM (doses to about 57.1 µM), for inactives: top-dose IkBa stabilization activation; hit rate 0.04% among 110,000; AID 445, 2006; active = well fitted curve in the direction sought with a large enough effect in the signal ratio, not every such curve was filed as active; inconclusive = small, poorly fitted or top-dose-only effect, or a change in a side signal; the % refers to the signal ratio;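 note: the direction sought is a rising ratio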
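In this assay, an IκBα–CBG68 fusion accumulates when IKK-driven degradation is blocked; native CBR normalizes for cell number. OCI-Ly3 cells were treated 4 h with compound and doxycycline, then green and red light read after Chroma-Glo addition.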
Active calls of the source: *; ? = inconclusive; . = no result given; [ ] = another dose, or the depositor's remark. Unless noted, calls come from the whole dose curve; as a rule, active = well fitted curve in the direction sought with a large enough effect; inconclusive = small, poorly fitted or top-dose-only effect, or another doubt; inactive = no such curve, though single readings can be large; an effect the other way counts as inactive or inconclusive. Potency is the fitted concentration of half-maximal effect.

SMILES | p53ts 39C tox | p53ts 32C kill | Luciferase inh | Casp7 inh | Casp1 inh | IkB sig inh
Cc1ccc(NC(=O)c2cc3ccccn3n2)cc1F | ? | 13µM* | . | . | . | 4%
COCCCN1C(=O)c2[nH]nc(-c3ccccc3O)c2C1c1ccc(OCc2ccccc2)cc1 (configuration not stated) | 13µM* | 25% | . | . | . | ?
c1ccc(-c2csc(-c3nc4ccccc4[nH]3)n2)cc1 | 16µM* | 7.9µM* | . | -4% | -2% | .
COc1ccc(-c2cnn(-c3ccccc3)c2N)cc1OC | 13% | 18% | -3% | 1% | -1% | ?
CC(C(=O)NCc1cccc(Br)c1)n1ncn2cccc2c1=O (configuration not stated) | 13µM* | ? | . | . | . | ?
Cc1nc(-c2coc3cc(OCC(=O)O)ccc3c2=O)cs1 | . | . | 4µM* | . | . | .
COc1ccc2nc(C(C)O)[nH]c2c1 (configuration not stated) | -1% | -5% | . | . | . | .
COc1ccc(-n2cc(-c3ccc4c(c3)OCO4)n(CC(=O)Nc3cccc(C)c3C)c2=O)c(OC)c1 | -28% | -20% | . | . | . | ?
O=C(Nc1cc(Cl)cc(Cl)c1)c1ccc(F)c(S(=O)(=O)NC2CCCCC2)c1 | 25µM* | ? | . | . | . | ?
COc1cc(NC(=O)c2cc(-c3cccc(O)c3)on2)cc(OC)c1OC | -13% | 1% | -2% | -1% | 0% | 12%
COc1cccc(-c2nc(CS(=O)CC(=O)O)c(C)o2)c1 (configuration not stated) | 1% | -2% | 1% | 2% | -3% | 2%
O=c1oc2c(CN3CCCCC3)c(O)ccc2cc1-c1nc2ccccc2[nH]1 | -16% | -6% | -22% | ? | . | -1%
N#Cc1nc(Cc2cccc3ccccc23)oc1NCCN1CCCCC1 | ? | -18% | 7.9µM* | -1% | -2% | ?
CC(=O)/C=C(\C)Nc1ccc(-c2cnc(-c3ccccc3)o2)cc1 | ? | -30% | 10µM* | -11% | -15% | 8%
O=C(Nc1ccon1)c1cc2c(s1)CCCCCC2 | ? | -16% | 25µM* | -5% | 2% | 2%
COCCn1c(C)cc(C(=O)COC(=O)c2n[nH]c3ccccc23)c1C | 2µM* | 1µM* | 1.3µM* | -1% | -2% | ?
Cc1ccc(C)c(Cn2nnc(C(=O)NCc3ccc(Cl)cc3Cl)c2N)c1 | 13µM* | -11% | . | . | . | 2%
COc1ccc(NC(=O)c2ccc(S(=O)(=O)N(C)C)cc2)cc1OC | -9% | -6% | -3% | 2% | -2% | 1%
Cc1cc(N2CCN(C)CC2)nc2ccc(NC(=O)Nc3ccccc3)cc12 | ? | ? | . | . | . | 0%
O=C(Nc1ccc(C(F)(F)F)cc1)C(Cc1ccccc1)n1cccc1 (configuration not stated) | 20µM* | -10% | . | . | . | ?
COc1ccc(CCNC(=O)CCCn2c(=O)c3cccn3c3ccccc32)cc1OC | ? | 5% | . | . | . | ?
CN(C)c1ccc(NC(=O)c2sc(SCC(=O)Nc3nccs3)nc2N)cc1 | . | . | 4µM* | . | . | .
COc1ccc(C)cc1Nc1cc(C)nc2ncnn12 | 4% | 7% | 0% | -2% | 0% | 4%
Cc1ccc(Cc2nc3ccccc3nc2SCC(=O)N2CCN(c3ccc(F)cc3)CC2)cc1 | -20% | 1% | . | . | . | ?
CC(C)(C)C(=O)NC(=S)Nc1sc2c(c1C#N)CCCCC2 | 17% | . | . | . | . | .
Nc1nc(N2C(=O)C3CC=CCC3C2=O)nn1-c1ccccc1 (configuration not stated) | 7% | 6% | 2% | -2% | -3% | 0%
Cn1c(NCc2c[nH]c3ccccc23)nc2ccccc21 | -29% | ? | 25µM* | 0% | 1% | 0%
CC(=NC1CCCCC1)C1=C(O)c2ccccc2C1=O | ? | ? | 7.9µM* | -2% | -2% | ?
COC(=O)c1ccc(NS(=O)(=O)c2ccc3[nH]c4c(c3c2)CCCC4)cc1 | . | 1% | . | . | . | .

From PubChem
